Measurements reported in PubChem BioAssay (EPA / NIEHS).
The source made the active and inactive calls. How the source made its calls: active means hit-call score of the fitted dose curve at least 0.9, where 1 is the maximum; inactive means score below 0.9.

Assay: ATG_ERE_CIS: Attagene CIS-FACTORIAL HepG2 Assay for Estrogen Response Element (ERE) (AID 2282940)
Details: HepG2 ERE cis-reporter, Attagene RNA transcript; actives raise or lower the signal
Method: ATG_CIS is a cell-based, multiplexed-readout assay that uses HepG2, a human liver cell line, with measurements taken at 24 hours after chemical dosing in a 24-well plate.ATG_ERE_CIS is one of 52 assay component(s) measured or calculated from the ATG_CIS assay. It is designed to make measurements of mRNA induction, a form of inducible reporter, as detected with fluorescence intensity signals by Reverse transcription polymerase chain reaction (RT-PCR) and Capillary electrophoresis technology.Data from the assay component ATG_ERE_CIS was analyzed into 1 assay endpoint. This assay endpoint, ATG_ERE_CIS, was analyzed with bidirectional fitting relative to DMSO as the negative control and baseline of activity. Using a type of inducible reporter, measures of mRNA for gain or loss-of-signal activity can be used to understand the reporter gene at the transcription factor-level as they relate to the gene ESR1. Furthermore, this assay endpoint can be referred to as a primary readout, because this assay has produced multiple assay endpoints where this one serves a reporter gene function. To generalize the intended target to other relatable targets, this assay endpoint is annotated to the nuclear receptor intended target family, where the subfamily is steroidal.
Human liver HepG2 cells are transiently transfected with multiple reporter transcription units (MRTUs) in 6-well plates using FuGene 6 reagent (Roche; 3 ml FuGene/1 mg DNA). The MRTU constructs are regulated by a cis-regulating element (promoter). […] A major difference between the CIS and TRANS system is that in CIS activities of endogenous TFs are measured, whereas the TRANS assay evaluates changes in activities of exogenous, chimeric NR-Gal4 proteins. […] At the end of 24 hour incubation, total RNA was isolated using TriZol reagent (Invitrogen). The isolated RNA is then reverse-transcribed using oligo(dT) primer and Mo-MLV reverse transcriptase (Invitrogen) with DNAse I (Ambion) treatment for 30 min. The one-tenth of the produced cDNA was amplified by PCR using Taq DNA polymerase (Invitrogen) and two reporter sequence-specific primers. The PCR products were fluorescently labeled by primer extension with 6-arboxyfluorescein (6-FAM) 5'-labeled reporter sequence-specific primer (2 min at 95 C, 20 s at 68 C and 10 min at 72 C) and these products were digested with 5U of HpaI (New England Biolabs) for 2h at 37 C. The fragments were purified using Qiaquick PCR columns (Qiagen), analyzed on an ABI 3130xL genetic analyzer (Applied Biosystems) with peak positions identified by using a set of X-rhodamine (ROX)-labeled MapMarker1000 molecular weight standards (BioVentures). The raw capillary electrophoresis data was processed using Attagraph software (Attagene).
For `CCC(C)(C)c1cc(O)c(C(C)(C)CC)cc1O`, the outcome was “inactive”. In the case of `CCCCCC1CCC(=O)O1` (stereo not given), the outcome is reported as “inactive”. For `CC(C)CCCC(C)(C)O`, the outcome was “inactive”. For `CCNC(=S)NCC`, the outcome was “inactive”. For `C/C=C(\C)C(=O)OC/C=C(\C)CCC=C(C)C`, the AC50 was 39 µM (active). With `CC(C)N1C(=O)c2ccccc2C1=O` the AC50 was 74.7 µM (active). In the case of `CC(C)(C)c1cc(CCC(=O)OCCSCCOC(=O)CCc2cc(C(C)(C)C)c(O)c(C(C)(C)C)c2)cc(C(C)(C)C)c1O`, the outcome is reported as “inactive”. In the case of `CC(C)(O)C(=O)c1ccc(OCCO)cc1`, the outcome is reported as “inactive”. With `CC(C)(C)C1CCC(O)CC1` (stereo not given) the AC50 was 32.8 µM (active). For `CCCCCC#CC(=O)OC`, the outcome was “inactive”. For `CCC(=O)OC(C)(C)C1CC=C(C)CC1` (stereo not given), the AC50 was 100 µM (active). In the case of `CC/C=C\C#N`, the outcome is reported as “inactive”. With `CCOC(=O)CC1(C)OCC(C)O1` (stereo not given) the outcome was “inactive”. With `CCCCN(CCCC)CCCCCCN(CCCC)CCCC` the outcome was “inactive”. In the case of `CCOC(=O)CCCCCCCCC(=O)OCC`, the outcome is reported as “inactive”. In the case of `CCCCC(CC)COCCO` (stereo not given), the outcome is reported as “inactive”. In the case of `CCC(C)(C)C1CCC(OC)CC1` (stereo not given), the outcome is reported as “inactive”. With `O=C(O)c1cccc(Cl)n1` the outcome was “inactive”. For `CCC(C)(CCCC(C)C)OC(C)=O` (stereo not given), the outcome was “inactive”. With `Cc1cc(O)c(C)c(C)c1O` the outcome was “inactive”. In the case of `CC(C)(CO)CO`, the outcome is reported as “inactive”. In the case of `CC(=O)CCc1ccc(O)cc1`, the outcome is reported as “inactive”. With `Nc1cc([N+](=O)[O-])ccc1C(=O)O` the outcome was “inactive”. With `CCCC1CCC(=O)CC1` the outcome was “inactive”. With `C=CC(=O)OCC(CO)(COC(=O)C=C)COC(=O)C=C` the outcome was “inactive”. With `CCCCCCOC(C)=O` the outcome was “inactive”. With `CN(C)C` the outcome was “inactive”. With `O=C(O)c1cc2ccccc2cc1O` the outcome was “inactive”. With `CC1=CCC(C(C)(C)O)CC1` (stereo not given) the outcome was “inactive”. For `NNC(=O)OCc1ccccc1`, the outcome was “inactive”. In the case of `CC(CCO)CC(C)(C)C` (stereo not given), the outcome is reported as “inactive”. With `CCCCCCCOC(C)=O` the AC50 was 3.71 µM (active). With `CCCCCCCCSCc1cc(C)c(O)c(CSCCCCCCCC)c1` the outcome was “inactive”. In the case of `CCCCCCCCCCCCCCCCCC(=O)OCCCCCCCCCCCCCC(C)C`, the AC50 is reported as 28.7 µM (active). With `O=Cc1ccccc1O` the AC50 was 25.2 µM (active). In the case of `[O-]/[N+](=N\O)c1ccccc1`, the AC50 is reported as 27.7 µM (active). With `NC(=O)c1cccnc1` the outcome was “inactive”. With `CC(=O)OC(C)(C)C1CC=C(C)CC1` (stereo not given) the AC50 was 26.1 µM (active). With `CCO[Si](CC)(OCC)OCC` the outcome was “inactive”. With `CC(=O)c1ccc(O)cc1` the AC50 was 26.5 µM (active).
